According to publication PMC5540273 (PLoS ONE, 2017):
“And” between values parts separate entries of the source, which are not always exact repeats. Equal entries are not always repeated. Where two headings read alike, the source gives them in different places.

Key:
[1] = system: TAOK2; details: concentration: 1 μM, replicates: in singlicate, n = 1
[2] = system: TAOK3; details: concentration: 1 μM, replicates: in singlicate, n = 1
[3] = system: TBK1; details: concentration: 1 μM, replicates: in singlicate, n = 1
[4] = system: TEC; details: concentration: 1 μM, replicates: in singlicate, n = 1
[5] = system: TESK1; details: concentration: 1 μM, replicates: in singlicate, n = 1
[6] = system: TGFBR1; details: concentration: 1 μM, replicates: in singlicate, n = 1
[7] = system: TGFBR2; details: concentration: 1 μM, replicates: in singlicate, n = 1
[8] = system: TIE1; details: concentration: 1 μM, replicates: in singlicate; n = 1
[9] = system: T1, TIE2; details: concentration: 1 μM, replicates: in singlicate; n = 1
T1 construct: gene TEK

[10] = system: TLK1; details: concentration: 1 μM, replicates: in singlicate, n = 1
[11] = system: TLK2; details: concentration: 1 μM, replicates: in singlicate, n = 1
[12] = system: TNIK; details: concentration: 1 μM, replicates: in singlicate, n = 1
[13] = system: TNK1; details: concentration: 1 μM, replicates: in singlicate, n = 1
[14] = system: TNK2; details: concentration: 1 μM, replicates: in singlicate, n = 1
[15] = system: TNNI3K; details: concentration: 1 μM, replicates: in singlicate; n = 1
[16] = system: T2, TRKA; details: concentration: 1 μM, replicates: in singlicate; n = 1
T2 construct: gene NTRK1

[17] = system: TRKB; details: concentration: 1 μM, replicates: in singlicate, n = 1
[18] = system: T3, TRKC; details: concentration: 1 μM, replicates: in singlicate, n = 1
T3 construct: gene NTRK3

[19] = system: TRPM6; details: concentration: 1 μM, replicates: in singlicate, n = 1
[20] = system: TSSK1B; details: concentration: 1 μM, replicates: in singlicate; n = 1
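Further: KINOMEscan kinase panel screen.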

NCC(NC(=O)c1cc(-c2cn[nH]c2)c(-c2ccnc3[nH]ccc23)s1)c1ccccc1.O=C(O)C(F)(F)F.O=C(O)C(F)(F)F (stereo not drawn) [GSK1325775] was tested, and the “%Inh” value [1] was 40%, the “%Inh” value [2] was 40% and the “%Inh” value [3] was 20%. The “%Inh” value [4] was 1%, the “%Inh” value [5] was 18% and the “%Inh” value [6] was 4%. For the same molecule, the “%Inh” value [7] was 0%, the “%Inh” value [8] was 6% and the “%Inh” value [9] was 0%. The “%Inh” value [10] was 5%, the “%Inh” value [11] was 14% and the “%Inh” value [12] was 39%. For the same molecule, the “%Inh” value [13] was 0%, the “%Inh” value [14] was 0% and the “%Inh” value [15] was 0%. For the same molecule, the “%Inh” value [16] was 76%, the “%Inh” value [17] was 57% and the “%Inh” value [18] was 57%. For the same molecule, the “%Inh” value [19] was 45% and the “%Inh” value [20] was 33%.
CNc1ncnc2[nH]ncc12 [SKF-18355] was tested, and the “%Inh” value [1] was 24%, the “%Inh” value [2] was 0% and the “%Inh” value [3] was 30%. The “%Inh” value [4] was 0%, the “%Inh” value [5] was 10% and the “%Inh” value [6] was 47%. The “%Inh” value [7] was 0%, the “%Inh” value [8] was 0% and the “%Inh” value [9] was 2%. For the same molecule, the “%Inh” value [10] was 0%, the “%Inh” value [11] was 0% and the “%Inh” value [12] was 17%. For the same molecule, the “%Inh” value [13] was 0%, the “%Inh” value [14] was 0% and the “%Inh” value [15] was 0%. For the same molecule, the “%Inh” value [16] was 0%, the “%Inh” value [17] was 0% and the “%Inh” value [18] was 0%. The “%Inh” value [19] was 23% and the “%Inh” value [20] was 0%.
COc1ccc(Nc2nccc(N3CCC(NC(=O)Nc4cccc(C(C)=O)c4)C3)n2)cc1 (stereo not drawn) [GSK1379731] was tested, and the “%Inh” value [1] was 0%, the “%Inh” value [2] was 0% and the “%Inh” value [3] was 0%. The “%Inh” value [4] was 0%, the “%Inh” value [5] was 30% and the “%Inh” value [6] was 0%. The “%Inh” value [7] was 0%, the “%Inh” value [8] was 0% and the “%Inh” value [9] was 0%. For the same molecule, the “%Inh” value [10] was 0%, the “%Inh” value [11] was 0% and the “%Inh” value [12] was 0%. The “%Inh” value [13] was 0%, the “%Inh” value [14] was 0% and the “%Inh” value [15] was 48%. The “%Inh” value [16] was 50%, the “%Inh” value [17] was 44% and the “%Inh” value [18] was 78%. The “%Inh” value [19] was 2% and the “%Inh” value [20] was 0%.
With Cl.Cl.Cl.Fc1ccc(-c2ncn(C3CCNCC3)c2-c2ccnc(Nc3ccccc3)n2)cc1 [SB-238039] the “%Inh” value ([1]; 1 µM) was 78% and 0%, the “%Inh” value ([2]; 1 µM) was 91.5% and 57% and the “%Inh” value ([3]; 1 µM) was 36% and 0%. The “%Inh” value ([4]; 1 µM) was 12% and 0%, the “%Inh” value ([5]; 1 µM) was 8% and 0% and the “%Inh” value ([6]; 1 µM) was 61% and 29%. For the same molecule, the “%Inh” value ([7]; 1 µM) was 16% and 12%, the “%Inh” value [8] was 0% and the “%Inh” value [9] was 0%. For the same molecule, the “%Inh” value ([10]; 1 µM) was 4% and 19%, the “%Inh” value ([11]; 1 µM) was 13% and 0% and the “%Inh” value ([12]; 1 µM) was 86% and 84%. For the same molecule, the “%Inh” value ([13]; 1 µM) was 58% and 12%, the “%Inh” value ([14]; 1 µM) was 0% and 10% and the “%Inh” value [15] was 0%. The “%Inh” value [16] was 0%, the “%Inh” value ([17]; 1 µM) was 18% and 16% and the “%Inh” value ([18]; 1 µM) was 67% and 0%. The “%Inh” value ([19]; 1 µM) was 6% and 0% and the “%Inh” value [20] was 0%.
Fc1ccc(-c2ncn(CCCN3CCOCC3)c2-c2cccnc2)cc1 [SB-211743] was tested, and the “%Inh” value [1] was 34%, the “%Inh” value [2] was 0% and the “%Inh” value [3] was 43%. The “%Inh” value [4] was 9%, the “%Inh” value [5] was 5% and the “%Inh” value [6] was 26%. The “%Inh” value [7] was 12%, the “%Inh” value [8] was 9% and the “%Inh” value [9] was 0%. For the same molecule, the “%Inh” value [10] was 0%, the “%Inh” value [11] was 0% and the “%Inh” value [12] was 13%. For the same molecule, the “%Inh” value [13] was 14%, the “%Inh” value [14] was 0% and the “%Inh” value [15] was 0%. For the same molecule, the “%Inh” value [16] was 0%, the “%Inh” value [17] was 0% and the “%Inh” value [18] was 0%. For the same molecule, the “%Inh” value [19] was 3% and the “%Inh” value [20] was 0%.
With O=C(NCCNc1ccnc(Nc2ccc(F)cc2)n1)Nc1ccccc1F [GSK1379880] the “%Inh” value [1] was 0%, the “%Inh” value [2] was 0% and the “%Inh” value [3] was 6%. For the same molecule, the “%Inh” value [4] was 14%, the “%Inh” value [5] was 0% and the “%Inh” value [6] was 0%. For the same molecule, the “%Inh” value [7] was 0%, the “%Inh” value [8] was 0% and the “%Inh” value [9] was 0%. For the same molecule, the “%Inh” value [10] was 2%, the “%Inh” value [11] was 0% and the “%Inh” value [12] was 0%. The “%Inh” value [13] was 0%, the “%Inh” value [14] was 8% and the “%Inh” value [15] was 5%. The “%Inh” value [16] was 0%, the “%Inh” value [17] was 18% and the “%Inh” value [18] was 13%. The “%Inh” value [19] was 24% and the “%Inh” value [20] was 0%.
